Measured potencies and affinities stand elsewhere. Activity calls are given as the source filed them.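 Rule for the calls: active = cytotoxic compounds with fitted half-maximal concentration at most double the highest valid dose; inconclusive = flat curve with moderate signal loss, or unreliable fit; inactive = the rest.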

This assay can be described thus: cytotoxicity in HepG2 cells, dose response, cytotoxicity control, cell-based, cherry-picked samples (AID 1053183). The conditions noted are these: HepG2 viability, CellTiter-Glo ATP luminescence, 72 h; series mostly up to 26 µM; activity change, negative = cytotoxicity: at the top concentration.
In the case of `CNC[C@@H]1Oc2cc(C#Cc3ccccc3OC)ccc2S(=O)(=O)N([C@H](C)CO)C[C@H]1C`, the “activity change, negative = cytotoxicity” value was -4.67% (inactive).
With `C[C@H](CO)N1C[C@H](C)[C@@H](CN(C)Cc2ccccc2)Oc2c(NC(=O)Cc3cn(C)c4ccccc34)cccc2C1=O`, the “activity change, negative = cytotoxicity” value is -10.5% (inactive).
In the case of `C[C@@H]1CN([C@@H](C)CO)C(=O)Cc2cc(NC(=O)C3CCCCC3)ccc2O[C@@H]1CN(C)Cc1ccc(Cl)c(Cl)c1` it was -27.5% (inactive); in that of `CN(C)C(=O)c1cccc(-c2ccc(C3[C@@H]4CN(Cc5ccccc5F)C[C@H]3N4)cc2)c1` (stereo partly drawn), -25.9% [at 23.5 µM] (inactive).
Regarding `COc1cccc(-c2cccc(-c3nc(C(=O)Nc4ccc(-c5ccccc5)cc4)cc4c3[C@@H](CCO)N(S(=O)C(C)(C)C)C4)c2)c1` (stereo partly drawn), the “activity change, negative = cytotoxicity” value is 3.67% (inactive).
For `CO[C@@H](CN(C)Cc1cc(F)ccc1F)[C@@H](C)CN(C(=O)Nc1ccc(C(F)(F)F)cc1)[C@H](C)CO` the value was -10.9% (inactive); for `C/C=C/c1ccc([C@H]2[C@@H](CO)N3C(=O)CN(Cc4ccc(F)cc4)C[C@@H]23)cc1`, -19.3% (inactive); for `COc1ccc2c3c(n(C)c2c1)[C@@H](CO)N(CC1CC1)CC31CN(C(=O)c2ccc3c(c2)OCO3)C1`, -18.4% (inactive).

The record behind these values is PubChem BioAssay AID1053183 (Broad Institute, 2014).
